Bioassay records deposited in PubChem by National Center for Advancing Translational Sciences (NCATS).
12-hLO inh = 12-hLO (ALOX12) enzyme inhibition | purified 12-hLO, xylenol orange hydroperoxide absorbance | Potency, µM (doses to about 57.1 µM), actives largely listed as inhibitors | 0.12% of 150,000 active | P18054; further: nearly all actives have a fitted effect of over 55% in size
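Hydroperoxide formation by human 12-lipoxygenase from 40 uM arachidonic acid was followed colorimetrically via ferric-xylenol orange complex, using the 573/405 nm absorbance ratio. Enzyme concentration was 150 nM, with 30 min reaction at room temperature.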
IMPase Li cell = cell-permeable IMPase inhibitors with lithium potentiation | CHO-M1 cells, IP1 TR-FRET (IP-One), carbachol + lithium | AID 1457 | Potency, µM (doses to about 59.4 µM), actives largely listed as inhibitors | 0.35% of 210,000 active;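 further: IP1 builds up when IMPase is blocked and the TR-FRET signal falls; nearly all actives have a fitted effect of over 50% in size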
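CHO cells stably expressing M1 receptor (2000/well, cultured 16–30 h) treated 30 min at 37C with compound plus low lithium. Cytosolic IP1 by TR-FRET (665/620 ratio and 620 channel) after 10 min lysis; AC50 by Hill fit.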
ALDH1A1 inh = blocks purified human ALDH1A1 activity. Potency, µM (titrated, usually from 75.3 µM), most hits filed as inhibitors. 7.3% of 220,000 active. Purified ALDH1A1, NADH fluorescence, propionaldehyde substrate. P00352. AID 1030; active means well fitted inhibition curve with a large enough effect, not every such curve was filed as active; inconclusive means small, poorly fitted or top-dose-only effect, or another doubt; inactive means no such curve, though single readings can be large or run the other way
Target sequence (P00352 whole entry, looked up): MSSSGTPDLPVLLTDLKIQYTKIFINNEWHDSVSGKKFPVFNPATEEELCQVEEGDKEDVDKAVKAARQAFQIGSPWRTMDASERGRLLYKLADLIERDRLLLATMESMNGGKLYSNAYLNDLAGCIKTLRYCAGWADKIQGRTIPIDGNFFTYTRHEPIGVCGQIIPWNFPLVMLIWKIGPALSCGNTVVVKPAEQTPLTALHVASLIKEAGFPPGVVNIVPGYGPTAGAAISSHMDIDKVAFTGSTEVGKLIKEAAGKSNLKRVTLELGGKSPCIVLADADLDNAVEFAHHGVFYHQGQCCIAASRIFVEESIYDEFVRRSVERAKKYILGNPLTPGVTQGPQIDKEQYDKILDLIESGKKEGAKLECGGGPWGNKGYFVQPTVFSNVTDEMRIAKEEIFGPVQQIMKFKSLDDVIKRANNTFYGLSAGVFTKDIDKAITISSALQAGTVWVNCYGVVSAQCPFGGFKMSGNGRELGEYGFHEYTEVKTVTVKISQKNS
HPGD block = blocks human HPGD enzyme activity | purified HPGD, NADH fluorescence kinetic, PGE2 substrate | Potency, µM, actives largely listed as inhibitors | 4.3% of 150,000 active | AID 894; active means well fitted inhibition curve with a large enough effect, not every such curve was filed as active; inconclusive means small, poorly fitted or top-dose-only effect, or another doubt; inactive means no such curve, though single readings can be large or run the other way
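20 nM HPGD preincubated 15 min at room temperature with compound in 50 mM Tris-HCl pH 8, 0.01% Tween 20. Started with 1 mM NAD+ and 30 uM prostaglandin E2; NADH fluorescence (360/450 nm) read 5 times over 30-s intervals, last minus first.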
PNC inhibitor = blocks assembly of the perinucleolar compartment; activity change (PNC), negative = inhibition, % at 10 µM; 3.1% of 140,000 active; AID 2417; PC3M PTB-GFP, PNC prevalence imaging, 16 h; hits give low values;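 active means readout at or below -70, meaning at least 70% loss of cells showing the perinucleolar compartment, a nuclear body marking cancer cells; inconclusive means readout between -30 and a set limit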
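PC3M cells stably expressing PTB-GFP, 750–1000 cells/well, treated 16 h at 37 °C with compound (23 nl of library stock), in duplicate. After paraformaldehyde fixation and Hoechst stain, imaged at 20x; PNC prevalence scored by image analysis.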
IMPase cell inh = IMPase inhibition in cells | P97697 | CHO-M1 cells, IP1 accumulation, HTRF TR-FRET ratio | inhibition (IP1 accumulation), % at 46.1 µM | 120,000 tested, under 10 active | AID 901; active means well fitted curve in the direction sought with a large enough effect in the signal ratio, not every such curve was filed as active; inconclusive means small, poorly fitted or top-dose-only effect, or a change in a side signal; inactive means no such curve, though single readings can be large or run the other way; the % refers to the signal ratio;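 further: cells stimulated with carbachol in lithium chloride buffer; higher means more IMPase inhibition seen as more IP1 and lower FRET ratio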
Target sequence (P97697 whole entry, looked up): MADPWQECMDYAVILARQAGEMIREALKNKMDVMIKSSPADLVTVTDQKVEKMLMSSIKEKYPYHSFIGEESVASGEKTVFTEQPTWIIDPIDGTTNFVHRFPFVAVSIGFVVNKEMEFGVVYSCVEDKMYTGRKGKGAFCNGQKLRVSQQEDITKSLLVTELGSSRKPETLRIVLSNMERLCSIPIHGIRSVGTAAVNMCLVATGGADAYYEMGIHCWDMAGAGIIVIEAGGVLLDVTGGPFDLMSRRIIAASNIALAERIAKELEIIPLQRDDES
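Seeded CHO-M1 cells were dosed with compound at up to 46 uM, stimulated with carbachol for 30 min, then lysed in IP-One detection reagents. Higher IP1 lowers the TR-FRET signal.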
Numbers stand for hits; i = inactive; ? = inconclusive; nt = no result given; [ ] = remark or other dose. A selection: hits, their analogues and other compounds. The true share with any hit is near 11%. Unless noted, the call rests on the fitted dose curve; in most records, active means well fitted curve in the direction sought with a large enough effect; inconclusive means small, poorly fitted or top-dose-only effect, or another doubt; inactive means no such curve, though single readings can be large; an effect the other way counts as inactive or inconclusive.

SMILES | 12-hLO inh | IMPase Li cell | ALDH1A1 inh | HPGD block | PNC inhibitor | IMPase cell inh
CCOC(=O)c1c(C)[nH]c(C(=O)CSc2nnc(-c3cccs3)n2Cc2ccccc2)c1C | i | i | i | i | i | i
Cc1ccc(NC(=O)c2ccc(N(Cc3ccccc3)S(C)(=O)=O)cc2)cc1 | nt | nt | nt | nt | nt | i
CCc1nc(SCc2cccnc2)c2c(=O)n(C)c(=O)n(C)c2n1 | i | i | i | i | i | ?
O=[N+]([O-])c1ccc(Cl)cc1Cl | i | i | i | i | nt | nt
C=CCC1(c2ccccc2)Oc2ccc(C)cc2-c2nc3cc(Cl)c(Cl)cc3nc21 (stereo unspecified) | nt | nt | i[13.5 µM] | nt | nt | nt
C=CCSCC=C | i | i | i | i | nt | nt
COc1cc(OC)cc(-c2n[nH]c(=S)n2-c2ccc3c(c2)OCCO3)c1 | nt | i | i | nt | nt | nt
CCn1c(SCC(=O)NCc2ccccc2)nc2nc3c(cc2c1=O)CCCC3 | nt | i | i | nt | nt | nt
CC(=O)OC[C@H]1O[C@@H](O/N=C(\C)CCC(=O)OC[C@@H]2O[C@H](C#Cc3ccccc3)C=C[C@@H]2Oc2ccc(C)cc2)[C@H](OC(C)=O)[C@@H](OC(C)=O)[C@H]1OC(C)=O | nt | nt | i[13.5 µM] | nt | nt | nt
CC[C@H](C)[C@@H](NC(=O)O[C@H]1C(=O)c2cc(OC)ccc2O[C@@H]1c1ccc(OC)c(Br)c1)C(=O)OC | nt | i | ? | ? | nt | nt
O=C1c2c([N+](=O)[O-])cc([N+](=O)[O-])cc2S(=O)N1Cc1ccccc1 (stereo unspecified) | nt | i | 3.5µM | nt | nt | nt
O=c1cc(-c2c(F)c(F)c(F)c(F)c2F)oc2ccccc12 | i | i | 15.8µM | i | i | i
O=C(Cn1nc(-c2ccccc2Cl)ccc1=O)Nc1ccccc1-c1ccccc1 | nt | i | i | nt | nt | nt
CN1c2ccsc2/C(=N/Nc2ccccc2)CS1(=O)=O | nt | i | 13µM | nt | nt | nt
CCOC(=O)N=Nc1c(O)n(Cc2ccccc2)c2ccccc12 | nt | i | 8.9µM | nt | nt | nt
COc1ccc(/C=N/NC(=O)Cn2nc([N+](=O)[O-])cc2C)c(OC)c1OC | nt | nt | i | nt | nt | nt
COC[C@@H](O)[C@@H](OC)[C@H](OC)[C@H](Cc1c(OC)cc(OC)cc1OC)OC | nt | i | i | i | nt | nt
CC1=CC(C)(C)N(C(=O)CSc2ncn[nH]2)c2ccccc21 | i | i | 12.6µM | i | ? | i
CC(=O)c1sc(Nc2nc(C)cc(C)n2)nc1C | i | i | 0.89µM | 14µM | i | ?
CCCc1cc(=O)[nH]c(SCc2cc(C(=O)OC)c(C)o2)n1 | i | i | i | 16µM | i | i
CSCC[C@@H]1NC(=O)C/C=C\[C@@H](C)COC(=O)[C@@H](CCSC)NC(=O)C/C=C\[C@@H](C)COC1=O | nt | nt | i[13.5 µM] | nt | nt | nt
COc1ccc(C(=O)Nc2ccc(C3(C#N)CCCC3)cc2)cc1 | nt | i | 1.26µM | nt | nt | nt
Nc1nonc1C(=O)N/N=C/c1cccc([N+](=O)[O-])c1 | i | i | i | i | i | nt
CCn1c(SCC(=O)NCC2CCCO2)nnc1-c1c[nH]c2ccccc12 (stereo unspecified) | i | i | i | 32µM | i | i
Cc1cccc(C(=O)NC(=S)Nc2ccc(S(=O)(=O)N(C)c3ccccc3)cc2)c1 | ? | i | 20µM | i | i | i
SMILES | 12-hLO inh | IMPase Li cell | ALDH1A1 inh | HPGD block | PNC inhibitor | IMPase cell inh
O=C(Oc1ccccc1)N1CCC2(CC1)CN(c1ccccc1)C2 | i | i | i | i | nt | nt
Cc1ccc(OCC(=O)N/N=C/c2c[nH]c3ccccc23)c([N+](=O)[O-])c1 | i | i | i | i | i | nt
COC(=O)c1ccc(NC(=S)N2CCN(Cc3ccc(Cl)cc3)CC2)cc1 | i | i | i | 40µM | i | i
CCC/C=N/NC(=O)c1[nH]c2c([N+](=O)[O-])cccc2c1C | i | i | ? | i | -113 | i
CCOc1ccc(C(C#N)N2CCOCC2)cc1OC (stereo unspecified) | i | i | 10µM | i | i | i
COc1ccc(S(=O)(=O)N2CCCCC2)cc1NS(=O)(=O)c1cc(Cl)ccc1Cl | i | i | 2.2µM | i | ? | nt
CCOC(=O)Cn1nnnc1CN(CCc1ccccc1)Cc1cc2cc(CC)ccc2[nH]c1=O | i | i | ? | i | i | i
CCn1c(N)c(C(=O)Nc2ccccc2C(=O)OC)sc1=S | i | i | 28.2µM | 25.1µM | i | i
CCc1cccc(NC(=O)Cn2c(=O)n(CCc3ccc(OC)c(OC)c3)c(=O)c3ccccc32)c1 | nt | nt | nt | nt | nt | i
Cc1ccc(Cl)cc1NC1=NC(=S)N(C(C)C)C12CCCCC2 | i | i | i | i | i | ?
COc1cccc(-c2nc(-c3ccccc3)[nH]c(=O)c2C#N)c1 | i | i | i | 15.8µM | ? | i
COc1ccc(C(=O)n2cc(C(=O)c3cc(C)ccc3O)cn2)cc1OC | i | i | 0.159µM | ? | i | nt
O=C(CCC(=O)Nc1ccccc1)NNC(=O)c1ccco1 | i | i | i | i | ? | i
O=C(c1cc2nc(-c3ccco3)cc(C(F)(F)F)n2n1)N1CCCc2ccccc21 | i | i | 18µM | ? | ? | i
CCC(=O)OCC(=O)[C@@]1(OC(=O)CC)[C@@H](C)C[C@@H]2[C@H]3CCC4=CC(=O)C=C[C@]4(C)[C@@]3(F)[C@@H](O)C[C@@]21C | i[0.00818 µM] | i | i | i | nt | nt
Cc1nc2ccccc2c2nc(N)nn12 | i | i | i | i | -100.0 | i
N[C@H](C(=O)O)[C@H](N)C(=O)O | i[11.4 µM] | i | i[13.5 µM] | i | nt | nt
O=c1[nH]c2ccc(S(=O)(=O)N3CCC(Cc4ccccc4)CC3)cc2o1 | i | nt | i | nt | i | ?
COCC(C)NC(=O)CCS(=O)(=O)c1nc(-c2ccc(OC)cc2)cc(C(F)(F)F)n1 (stereo unspecified) | i | i | i | i | -88.5 | i
C[N+](C)(C)/N=C\c1ccc(O)c(O)c1 | i[11.4 µM] | i | i[13.5 µM] | i | nt | nt
Fc1ccc(-c2csc(=S)[nH]2)cc1 | nt | i | 3.55µM | nt | nt | nt
Cc1ccc(NC(=O)CC2Nc3cc(C)c(C)cc3NC2=O)c(C)c1 (stereo unspecified) | nt | nt | nt | nt | nt | i
O=C1OCCC1Sc1nnc(-c2ccc(Br)cc2)o1 (stereo unspecified) | i | i | i | i | i | i
N[C@H](Cc1cccc(-c2ccccc2CP(=O)(O)O)c1)C(=O)O | i | nt | nt | nt | nt | i
O=C(Cn1c(C(=O)N2CCN(C3CCCC3)CC2)cc2sccc21)c1ccccc1 | i | nt | i | nt | -121.8 | i
SMILES | 12-hLO inh | IMPase Li cell | ALDH1A1 inh | HPGD block | PNC inhibitor | IMPase cell inh
O=C1NC(c2ccccc2)Nc2c1sc(=S)n2-c1ccccc1 (stereo unspecified) | nt | i | 31.6µM | nt | nt | nt
O=C(O)c1ccc(CSc2nnnn2C2CCCCC2)cc1 | i | i | 18µM | i | ? | i
COc1ccc2c(c1)C(=O)N(c1ccccc1OC)C(=O)C2 | i | i | 17.8µM | 8.91µM | i | i
CN(c1ccccc1)S(=O)(=O)c1ccc(NC(=O)c2ccccc2)cc1 | i | i | i | i | i | nt
NC1(C(=O)O)CCc2cc(P(=O)(O)O)ccc21 (stereo unspecified) | nt | i | i | nt | nt | nt
Cc1ccc(S(=O)(=O)N(C)Cc2ccc(C(=O)N/N=C3\CCCC(=O)C3)cc2)cc1 | i | i | ? | i | i | nt
CCC(=O)Nc1cccc(NC(=S)NC(=O)c2ccc(C)cc2)c1 | nt | i | 13µM | nt | nt | nt
Cc1ccc(S(=O)(=O)n2nc(OC(=O)c3cccs3)cc2N)cc1 | i | i | 2µM | i | i | i
O=C(c1cc(C(F)(F)F)cc(C(F)(F)F)c1)N1CCC2(CCCN(Cc3nccs3)C2)CC1 | i | i | i | i | nt | nt
CC(=O)c1ccc(OCC(O)Cn2nnc3ccccc32)cc1 (stereo unspecified) | i | i | i | i | i | i
COCCN(C(=O)COc1ccc(Cl)cc1)c1nnc(-c2cccnc2)s1 | i | ? | i | i | -100 | ?
